# Test results reported in PubChem BioAssay (NCI).
# About 83,000 compounds went through this panel and 20% of them were active in at least one assay; those are over-represented in the sample as a whole.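 Negative percent growth values reflect cell death: -40 means 40% of the cells present at the start died, and -100 means all died.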 Unmarked numbers belong to inactive results. Active and inactive are the calls of the source. The calls were made as follows: active = growth percent below 10; inactive = the rest.
# What was measured:
# Assay in all cases: NCI-60 one-dose screen, 48 h (100 = growth as untreated, 0 = no growth, -100 = all killed)
# Conditions in all cases: 10 µM unless noted
# SK-MEL-2 melanoma = test system: SK-MEL-2 melanoma
# EKVX NSCLC = test system: EKVX NSCLC
# SN12C renal = test system: SN12C renal
# UO-31 renal = test system: UO-31 renal
# TK-10 renal = test system: TK-10 renal
# ACHN renal = test system: ACHN renal
# CAKI-1 renal = test system: CAKI-1 renal
# A498 renal = test system: A498 renal
# CCRF-CEM leukemia = test system: CCRF-CEM leukemia
# MOLT-4 leukemia = test system: MOLT-4 leukemia
# SR leukemia = test system: SR leukemia
# RPMI-8226 leukemia = test system: RPMI-8226 leukemia
# OVCAR-5 ovarian = test system: OVCAR-5 ovarian
# OVCAR-4 ovarian = test system: OVCAR-4 ovarian
# SK-OV-3 ovarian = test system: SK-OV-3 ovarian
# IGROV1 ovarian = test system: IGROV1 ovarian
# OVCAR-3 ovarian = test system: OVCAR-3 ovarian
# HS 578T breast = test system: HS 578T breast
# NCI/ADR-RES ovarian = test system: NCI/ADR-RES ovarian
# OVCAR-8 ovarian = test system: OVCAR-8 ovarian
Compound,growth (SK-MEL-2 melanoma),growth (EKVX NSCLC),growth (SN12C renal),growth (UO-31 renal),growth (TK-10 renal),growth (ACHN renal),growth (CAKI-1 renal),growth (A498 renal),growth (CCRF-CEM leukemia),growth (MOLT-4 leukemia),growth (SR leukemia),growth (RPMI-8226 leukemia),growth (OVCAR-5 ovarian),growth (OVCAR-4 ovarian),growth (SK-OV-3 ovarian),growth (IGROV1 ovarian),growth (OVCAR-3 ovarian),growth (HS 578T breast),growth (NCI/ADR-RES ovarian),growth (OVCAR-8 ovarian)
O=C(Cn1nnc2ccccc21)Nc1ccc(-c2nc3ccccc3s2)cc1,101%,78.2%,101%,86.5%,94.8%,110%,85.5%,85.1%,69.7%,61.6%,40.2%,85.3%,104%,72.2%,104%,97.5%,90.4%,112%,96.2%,
CCCNc1nc2ccccc2c2c(=O)c3cccc(Cl)c3sc12,102%,85.1%,105%,66.9%,129%,92.7%,71.7%,124%,92.2%,93.9%,82.7%,103%,96.5%,81.9%,88.4%,70.1%,111%,114%,101%,
CCN=C1C=CC(=C(c2ccc(N(C)C)cc2)c2ccc(N(C)C)cc2)c2ccccc21,-39.5% (active),-6.63% (active),-22.2% (active),-42.9% (active),-3.47% (active),-9.84% (active),0.419% (active),13.3%,9.37% (active),9.89% (active),3.56% (active),,4.09% (active),16.3%,-35.2% (active),-7.04% (active),-60.9% (active),-29.8% (active),12.3%,-8.37% (active)
O=C(/C=C\c1ccco1)/C=C/c1ccco1,109%,99.5%,97.7%,76.3%,108%,110%,107%,97.5%,8.75% (active),112%,103%,99.1%,95.1%,105%,104%,110%,134%,,105%,
CCN(CC)c1ccc(/C=N\NC(=O)c2cccc(Nc3ccnc(C(F)(F)F)c3)c2)c(O)c1,87.5%,26.6%,18.2%,7.3% (active),42.8%,12.1%,55.6%,53%,15.7%,77.5%,131%,6.52% (active),48.6%,18.8%,19.5%,79.9%,30.9%,,29.4%,
COc1cc(-c2nc3ccc(C)cc3[nH]2)ccc1OCC(=O)N=Nc1c(O)[nH]c2ccc(Cl)cc12,13%,50.7%,-56.4% (active),86.3%,23.4%,31.4%,-61.8% (active),82.2%,-39.1% (active),-17.9% (active),-32.8% (active),-36.6% (active),11.1%,-8% (active),32%,4.74% (active),-70.2% (active),-22.3% (active),83.4%,
COc1ccc2cc(-c3ccc(-c4ccc(C(=N)N)s4)s3)ccc2c1,95.3%,0.97% (active),-55.2% (active),36.6%,89.6%,27%,88.8%,73.6%,-14% (active),1.6% (active),-14.5% (active),,-33% (active),-45.6% (active),97.2%,63%,-61.1% (active),90.3%,-43% (active),-32.6% (active)
CN1CCCc2cc(/C=C3/SC(=S)N(CCc4ccc(O)cc4)C3=O)ccc21,98%,93.7%,77.3%,52.4%,114%,87.3%,58.8%,73.5%,14.8%,51%,32.9%,49.5%,108%,87.2%,111%,76%,88.2%,93.9%,83.3%,
O=C(CCCCCCN1CC(=O)N2[C@@H](C3CCCCC3)c3[nH]c4ccccc4c3C[C@H]2C1=O)NO,69.2%,77.7%,-97.1% (active),84.8%,48.5%,88.7%,70.8%,82.1%,26.5%,10.3%,11.5%,39.5%,66.6%,84.6%,71.5%,29%,71.1%,70.2%,105%,
CCCCNC1=C(OCC)C(=O)c2ccccc2C1=O,104%,104%,97.2%,91.5%,145%,105%,110%,37.4%,,108%,112%,88.1%,150%,94.3%,119%,115%,98.3%,84.2%,97.3%,101%
O=C(CCl)Nc1ccc2c(Nc3cc(O)ccc3Cl)ncnc2c1,-76.5% (active),-53.8% (active),-83.4% (active),-92.9% (active),-66.9% (active),-98.3% (active),-86.1% (active),56.2%,,-24.4% (active),-22.5% (active),-45.9% (active),-74.7% (active),-65.2% (active),-4.95% (active),-71.2% (active),-83.4% (active),4.71% (active),-39.8% (active),-33.9% (active)
NC(=O)OCCn1cc(-c2nc(-c3c[nH]c4ncccc34)cs2)c2ccccc21,2.38% (active),42.1%,49.1%,34.1%,62.3%,38%,34.5%,-11.7% (active),,19.6%,24.2%,24.9%,58.2%,71.7%,41.6%,41.3%,27.9%,41.4%,38.1%,41.6%
